Results as given in the supplement of paper PMC3334620.
The full ranking holds about 33,000 sequences; the median of “E-score (-0.5 to 0.5)” is about -0.012, and the highest 2% start at about 0.29. This excerpt belongs to a sample that is enriched for the highest values.

target: T1, Ybr033w (UniProt P38073); experiment: PBM E-score (8-mer binding enrichment) (E-score (-0.5 to 0.5)); higher = stronger / more preferred TF binding; details: protein concentration: 200 nM; construct: GST-full length
T1 sequence: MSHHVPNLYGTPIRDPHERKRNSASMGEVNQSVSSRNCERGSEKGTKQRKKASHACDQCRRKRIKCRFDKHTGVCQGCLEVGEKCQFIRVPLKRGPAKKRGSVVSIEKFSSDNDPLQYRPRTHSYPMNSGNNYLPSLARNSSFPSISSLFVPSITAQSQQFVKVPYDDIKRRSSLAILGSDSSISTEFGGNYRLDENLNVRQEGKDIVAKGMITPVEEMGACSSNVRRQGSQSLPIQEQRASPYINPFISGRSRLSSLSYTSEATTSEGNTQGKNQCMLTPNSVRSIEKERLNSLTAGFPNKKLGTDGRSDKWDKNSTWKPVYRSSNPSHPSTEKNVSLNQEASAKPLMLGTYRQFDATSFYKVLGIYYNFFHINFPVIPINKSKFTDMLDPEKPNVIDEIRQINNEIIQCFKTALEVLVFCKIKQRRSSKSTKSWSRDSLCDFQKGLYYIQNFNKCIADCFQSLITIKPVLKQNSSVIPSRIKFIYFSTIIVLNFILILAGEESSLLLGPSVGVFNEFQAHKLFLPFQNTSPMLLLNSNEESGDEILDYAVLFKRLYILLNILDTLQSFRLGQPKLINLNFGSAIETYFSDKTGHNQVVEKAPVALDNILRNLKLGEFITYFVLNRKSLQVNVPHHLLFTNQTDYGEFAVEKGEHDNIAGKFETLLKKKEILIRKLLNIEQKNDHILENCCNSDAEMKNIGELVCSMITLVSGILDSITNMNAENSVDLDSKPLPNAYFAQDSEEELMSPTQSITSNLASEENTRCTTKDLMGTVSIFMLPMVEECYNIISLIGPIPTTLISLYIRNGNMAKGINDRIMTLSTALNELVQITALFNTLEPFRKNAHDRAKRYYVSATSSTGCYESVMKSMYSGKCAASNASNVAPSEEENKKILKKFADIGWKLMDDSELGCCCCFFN
Protocol: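 Universal 'all 10-mer' protein binding microarrays (Agilent AMADID 015681) probed with GST-tagged S. cerevisiae TFs (full-length or DBD) made by in vitro transcription/translation (PURExpress), about 100-200 nM. Bound TF was detected with fluorescent anti-GST. Each ungapped 8-mer (which stands for itself and its reverse complement) is scored by the PBM enrichment score (E-score), a modified Wilcoxon-Mann-Whitney statistic from -0.5 to +0.5, computed with the Universal PBM Analysis Suite. Scale: above 0.35 generally sequence-specific binding.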

Sequence | PBM E-score
TGCTACAA | 0.161
GTGGATAA | 0.169
AGAAATAC | 0.104
CCTCCTAC | -0.107
AGTCACAT | 0.0586
CTTTGTTC | 0.111
AAAATTCG | 0.279
CATTCTAA | 0.165
AAATAAAA | 0.233
AGATGTCC | 0.0719
GAATTAAA | 0.149
GGAAAAGA | 0.0452
AGCTTACT | 0.0872
ATATTCAA | 0.3
TACCGGAA | 0.27
AGATATAG | 0.171
AAAGTCGG | -0.122
ATTATTAA | 0.316
ACAAATTG | 0.0817
ACAAATAT | 0.287
CTCATCCC | -0.189
ACTAGATA | 0.304
CATTATTA | 0.243
AGTACAAA | 0.114
ACTGCCAT | 0.00233

Sequence | PBM E-score
CATTCTCC | 0.0353
CAGAGCGA | 0.105
CCCATCCA | -0.158
CGATATTA | 0.336
CAAAATAC | 0.217
AACTTCCC | 0.00652
AACATTAA | 0.224
CTAAATGC | 0.0943
AAAATTTT | 0.293
ACCAACAC | -0.0108
TCCCCTAA | -0.208
ACGCACAC | 0.157
CCGCTAAA | -0.117
CAAGTTAA | 0.068
CAAATAGG | 0.00709
AAAATCTG | 0.235
CGGAATTC | 0.0496
CCAGCGAC | -0.116
GGATAATA | 0.349
GAGGAAAA | 0.199
TAATCTAA | 0.236
ATTAAGCA | -0.0125
CCACCTCA | -0.134
GGTTAATA | 0.209
ACGGTGGC | -0.095

Sequence | PBM E-score
AGTTGCGG | 0.0698
AATTTAGT | 0.241
GATAAAAC | 0.323
CTCTAGGC | -0.153
TCAAGAGA | 0.0989
ATTAAGTG | 0.167
ATAAATCG | 0.218
ACCAAAAT | 0.111
ATATTGAT | 0.39
GATAAGTA | 0.205
AATAGTAA | 0.239
CACACTAG | 0.0753
AGGTAGGC | -0.147
ATAAACAT | 0.289
AGAATTTC | 0.0968
TAACGATA | 0.292
AGTTTATA | 0.215
AATCAATT | 0.247
CCGGGTCG | -0.279
GCTATTTA | 0.132
AATAGTCC | -0.0436
GCGGAAAA | 0.396
GTTCGGAA | 0.316
ATTCTTCC | 0.471
CTCATTAA | 0.23

Sequence | PBM E-score
ATTATCCA | 0.341
GCGCGCGC | 0.334
AATAATCC | 0.439
CACATCAA | 0.127
CGATGCGC | 0.0464
GGCCTTGA | -0.0647
CATTGGGC | -0.222
TAGTTGAA | 0.307
GATCTCCA | -0.0356
ATTATAAT | 0.205
AGTTGTAT | 0.0541
CCACAAAC | 0.077
TCTCAAAA | 0.143
CCCAAGCA | -0.0848
AGTTTATC | 0.363
AAGAAGAT | 0.205
GCGGAAGA | 0.236
TACTTATA | 0.12
TTAATTAA | 0.241
AATTTTCA | 0.252
CTAATAAC | 0.216
AAATTCTA | 0.217
CACTAGTA | 0.0533
ACTGACGA | -0.0835
ATTAATGC | 0.22

Sequence | PBM E-score
GACAGATA | 0.0702
CTCCACGA | -0.0474
ATACAAAT | 0.252
AAATAGAT | 0.289
ATGACAAG | -0.0461
CGCTCATC | -0.0261
ATTTTCTG | 0.0635
CAACATCC | -0.07
AATGTAAG | 0.288
CAAAGTTA | 0.279
GCCATTTA | -0.0426
CATATTGA | 0.0393
AACAAGTC | 0.0761
CGCATAAA | 0.297
AATAAAGA | 0.267
AAAATATC | 0.304
AACAAGTT | 0.188
TGAATTAA | 0.226
ATAGTAAC | 0.116
AGCCACGA | -0.228
GGCTGAGA | -0.171
CGAAAATA | 0.23
AATCCTAA | 0.0561
GAATATAC | 0.141
CCCGCCTC | -0.17

Sequence | PBM E-score
CATTTCGG | -0.0324
AAATTTTA | 0.171
CCGGGCGA | -0.226
ATCATTAG | 0.16
AATAAATA | 0.378
AATATCAA | 0.233
AAGATATC | 0.117
AATATGAG | 0.245
ACGTCAGG | -0.168
AGGTGGAC | -0.104
GATGCATC | 0.0586
AAATTTTC | 0.258
CGGAAGAC | 0.00735
GTCTGACA | 0.00461
AGATTCTG | -0.0373
AGCACAAG | -0.0143
GCCTTTCC | -0.254
ACTATTCG | 0.177
ACGACCAT | -0.108
TAAAATGA | 0.217
GACGACAA | 0.293
ATATTAAA | 0.355
AGCAAAAA | 0.319
GTAACCAC | -0.255
AAATTCAG | 0.204

Sequence | PBM E-score
GGGATTAC | -0.103
AATTTAAT | 0.319
AGCTGACA | -0.103
CCAGATCG | -0.0568
GGGAACAC | 0.0998
ACATCAGG | 0.038
TTTAAAAA | 0.149
CCTCTGCG | -0.252
ATAAATCC | 0.324
ATTTTTGG | 0.0437
AAATAAAT | 0.298
AGAATTCC | 0.0767
GACGGTTA | -0.192
ATTACAAG | 0.18
GCCGGAAA | 0.302
TTATTCAA | 0.253
CGATCAAC | -0.144
ATAATCTA | 0.294
GCGATACC | -0.236
AAGTTGAA | 0.0758
AGAAAGTC | 0.173
AACTTAAT | 0.314
